The values below come from ChEMBL document CHEMBL3988442, “University of Dundee, Small-Polar-MMV Screening Library” (2021).

Common to all, as to design: scale not given: direction of the effect not stated beside the values
Test [1] addresses Protein translocase subunit SecA (Escherichia coli (strain K12)) (UniProt P10408). As to the kind of experiment: Assay to Identify E. coli SecA ATPase Inhibitors. In kind it is functional. As to conditions: 30 µM.
Test [2] addresses T1, Ubiquitin-activating enzyme e1, putative (Leishmania donovani (strain BPK282A1)) (UniProt E9BSI1).
T1 sequence (whole entry): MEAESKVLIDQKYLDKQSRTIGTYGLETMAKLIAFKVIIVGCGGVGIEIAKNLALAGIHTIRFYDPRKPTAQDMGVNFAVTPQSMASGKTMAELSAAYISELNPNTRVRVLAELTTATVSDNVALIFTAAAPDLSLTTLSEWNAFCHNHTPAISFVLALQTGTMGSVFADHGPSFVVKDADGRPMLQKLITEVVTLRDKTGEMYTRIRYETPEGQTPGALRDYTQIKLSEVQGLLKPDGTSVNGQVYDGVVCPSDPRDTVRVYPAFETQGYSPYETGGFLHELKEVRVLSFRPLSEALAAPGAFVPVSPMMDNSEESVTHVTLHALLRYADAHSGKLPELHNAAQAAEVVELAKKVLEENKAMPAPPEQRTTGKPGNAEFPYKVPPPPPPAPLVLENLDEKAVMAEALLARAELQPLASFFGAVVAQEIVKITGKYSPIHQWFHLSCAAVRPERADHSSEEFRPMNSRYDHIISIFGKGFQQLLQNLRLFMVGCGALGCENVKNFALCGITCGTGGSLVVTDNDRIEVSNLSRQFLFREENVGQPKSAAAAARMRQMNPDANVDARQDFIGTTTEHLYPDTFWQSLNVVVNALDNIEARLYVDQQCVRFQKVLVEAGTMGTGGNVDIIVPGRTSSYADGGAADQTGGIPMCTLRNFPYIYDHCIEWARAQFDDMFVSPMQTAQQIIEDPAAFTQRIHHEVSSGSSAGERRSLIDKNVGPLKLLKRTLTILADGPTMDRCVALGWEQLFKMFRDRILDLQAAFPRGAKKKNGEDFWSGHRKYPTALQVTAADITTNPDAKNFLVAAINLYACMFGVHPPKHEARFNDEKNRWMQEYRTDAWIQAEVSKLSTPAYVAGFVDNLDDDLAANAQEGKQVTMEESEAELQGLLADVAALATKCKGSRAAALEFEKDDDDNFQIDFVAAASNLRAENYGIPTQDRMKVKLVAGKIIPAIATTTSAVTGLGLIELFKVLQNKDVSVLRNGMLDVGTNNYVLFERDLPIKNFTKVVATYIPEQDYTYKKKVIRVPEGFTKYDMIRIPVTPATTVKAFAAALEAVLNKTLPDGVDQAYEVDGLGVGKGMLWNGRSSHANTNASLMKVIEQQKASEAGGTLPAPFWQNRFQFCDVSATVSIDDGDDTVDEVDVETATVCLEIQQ
The test can be described thus: Leishmania donovani Ubiquitin Activating Enzyme (LdE1). As to conditions: 30 µM. In kind it is functional.

In test [3] the target is Sialic acid-binding Ig-like lectin 9 (Homo sapiens) (UniProt Q9Y336). The test can be described thus: Hs-Siglec9 ALPHAscreen SOP 20170721. The following applies: 10 µM.
Sialic acid-binding Ig-like lectin 9 (Homo sapiens), sequence (Q9Y336 whole entry): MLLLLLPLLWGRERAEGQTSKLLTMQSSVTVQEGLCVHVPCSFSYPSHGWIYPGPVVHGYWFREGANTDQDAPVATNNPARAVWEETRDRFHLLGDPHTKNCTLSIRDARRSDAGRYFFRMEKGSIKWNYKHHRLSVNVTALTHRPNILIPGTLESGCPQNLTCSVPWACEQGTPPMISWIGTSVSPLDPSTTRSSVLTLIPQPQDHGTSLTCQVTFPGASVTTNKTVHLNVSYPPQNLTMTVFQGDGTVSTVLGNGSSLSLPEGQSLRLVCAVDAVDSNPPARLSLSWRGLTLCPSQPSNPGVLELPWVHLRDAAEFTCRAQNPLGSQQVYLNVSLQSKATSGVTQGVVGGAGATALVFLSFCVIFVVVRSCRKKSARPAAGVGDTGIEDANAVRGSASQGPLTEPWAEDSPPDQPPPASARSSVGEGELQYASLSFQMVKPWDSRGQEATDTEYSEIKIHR
A further test concerns Trypanosoma cruzi. The test can be described thus: Trypanosoma cruzi phosphomannomutase and mannose-1-phosphate guanylyltransferase assay. In kind it is functional. The following applies: 10 µM.
For test [4], the target named is T2, Arginase-2, mitochondrial (Homo sapiens) (UniProt P78540).
T2 sequence (whole entry): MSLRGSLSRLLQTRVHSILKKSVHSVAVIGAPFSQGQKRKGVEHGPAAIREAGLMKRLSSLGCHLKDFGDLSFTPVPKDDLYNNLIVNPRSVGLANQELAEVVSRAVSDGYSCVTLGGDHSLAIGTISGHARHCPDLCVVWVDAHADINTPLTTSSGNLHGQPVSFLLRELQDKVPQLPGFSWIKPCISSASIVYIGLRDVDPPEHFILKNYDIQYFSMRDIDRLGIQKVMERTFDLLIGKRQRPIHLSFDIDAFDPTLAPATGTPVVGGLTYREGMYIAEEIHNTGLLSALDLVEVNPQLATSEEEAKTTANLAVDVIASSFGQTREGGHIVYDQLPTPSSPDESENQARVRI
As to the kind of experiment: in vitro enzyme assay to detect the production of urea directly proportional to the activity of Arginase II. Note: in the data most compounds retested in dose-response had high values. The test is classed as functional. The following applies: 33.3 µM.

Test [5] has as its target T3, Proteasome subunit beta (Trypanosoma cruzi) (UniProt O96673).
T3 sequence (whole entry): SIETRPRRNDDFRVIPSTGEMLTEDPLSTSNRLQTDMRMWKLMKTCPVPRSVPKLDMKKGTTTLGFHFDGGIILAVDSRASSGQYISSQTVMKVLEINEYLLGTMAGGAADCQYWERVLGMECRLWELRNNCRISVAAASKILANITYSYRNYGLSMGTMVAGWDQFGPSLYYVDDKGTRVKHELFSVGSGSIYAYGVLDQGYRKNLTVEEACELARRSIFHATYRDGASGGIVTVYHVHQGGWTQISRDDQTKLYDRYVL
As to the kind of experiment: Trypanosoma cruzi proteasome chymotrypsin-like activity (TcProtChymo) assay. Note: in the data most compounds retested in dose-response had high values. In kind it is functional. The following applies: 9.37 µM.

A further test is filed under the species Homo sapiens. The test can be described thus: To identify inhibition of the IFN signalling (Jak-Stat) pathway via expression of an eGFP reporter gene under the control of an IFN-stimulated response element (ISRE) containing MxA promoter. The test is classed as functional. The following applies: 30 µM. For orientation: In a reporter assay the amount or activity of a reporter protein is the signal.

Test [6] addresses T4, Tyrosyl-tRNA synthetase, putative (Trypanosoma cruzi (strain CL Brener)) (UniProt Q4DSP6).
T4 sequence (whole entry): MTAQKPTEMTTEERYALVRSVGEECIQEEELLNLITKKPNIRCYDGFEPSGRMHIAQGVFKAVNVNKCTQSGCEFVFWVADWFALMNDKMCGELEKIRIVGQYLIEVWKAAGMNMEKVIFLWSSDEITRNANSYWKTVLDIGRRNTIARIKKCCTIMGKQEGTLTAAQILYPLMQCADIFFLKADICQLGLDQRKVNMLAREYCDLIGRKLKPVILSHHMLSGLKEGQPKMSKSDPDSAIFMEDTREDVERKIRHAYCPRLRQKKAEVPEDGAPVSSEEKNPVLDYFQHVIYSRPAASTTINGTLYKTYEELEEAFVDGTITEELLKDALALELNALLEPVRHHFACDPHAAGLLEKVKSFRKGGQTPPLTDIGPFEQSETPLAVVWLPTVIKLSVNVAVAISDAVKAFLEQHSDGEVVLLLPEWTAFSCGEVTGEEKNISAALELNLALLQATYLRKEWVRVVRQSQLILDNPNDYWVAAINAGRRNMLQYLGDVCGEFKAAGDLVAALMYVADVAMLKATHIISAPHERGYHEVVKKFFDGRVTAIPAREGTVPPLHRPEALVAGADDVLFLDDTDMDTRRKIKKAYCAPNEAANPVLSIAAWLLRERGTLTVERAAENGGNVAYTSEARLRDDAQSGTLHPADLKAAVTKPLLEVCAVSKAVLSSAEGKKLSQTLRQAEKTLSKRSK
The test can be described thus: Trypanosoma cruzi tyrosyl tRNA synthetase (TcYRS) _High Tyrosine SOP. Note: in the data most compounds retested in dose-response had high values. The test is classed as functional. The following applies: 30 µM.

Test [7] concerns the target T4, Tyrosyl-tRNA synthetase, putative (Trypanosoma cruzi (strain CL Brener)). The test can be described thus: Trypanosoma cruzi tyrosyl tRNA synthetase (TcYRS) SOP. In kind it is functional. As to conditions: 30 µM.
For test [8], the target named is Chromo domain-containing protein 1 (Saccharomyces cerevisiae (strain ATCC 204508 / S288c) (Baker's yeast)) (UniProt P32657). The test can be described thus: ScCHD-1 Enzyme Inhibition Assay. Note: in the data most compounds retested in dose-response had high values. The test is classed as functional. As to conditions: 30 µM.
Chromo domain-containing protein 1 (Saccharomyces cerevisiae (strain ATCC 204508 / S288c) (Baker's yeast)), sequence (P32657 whole entry, the tested form may be a part): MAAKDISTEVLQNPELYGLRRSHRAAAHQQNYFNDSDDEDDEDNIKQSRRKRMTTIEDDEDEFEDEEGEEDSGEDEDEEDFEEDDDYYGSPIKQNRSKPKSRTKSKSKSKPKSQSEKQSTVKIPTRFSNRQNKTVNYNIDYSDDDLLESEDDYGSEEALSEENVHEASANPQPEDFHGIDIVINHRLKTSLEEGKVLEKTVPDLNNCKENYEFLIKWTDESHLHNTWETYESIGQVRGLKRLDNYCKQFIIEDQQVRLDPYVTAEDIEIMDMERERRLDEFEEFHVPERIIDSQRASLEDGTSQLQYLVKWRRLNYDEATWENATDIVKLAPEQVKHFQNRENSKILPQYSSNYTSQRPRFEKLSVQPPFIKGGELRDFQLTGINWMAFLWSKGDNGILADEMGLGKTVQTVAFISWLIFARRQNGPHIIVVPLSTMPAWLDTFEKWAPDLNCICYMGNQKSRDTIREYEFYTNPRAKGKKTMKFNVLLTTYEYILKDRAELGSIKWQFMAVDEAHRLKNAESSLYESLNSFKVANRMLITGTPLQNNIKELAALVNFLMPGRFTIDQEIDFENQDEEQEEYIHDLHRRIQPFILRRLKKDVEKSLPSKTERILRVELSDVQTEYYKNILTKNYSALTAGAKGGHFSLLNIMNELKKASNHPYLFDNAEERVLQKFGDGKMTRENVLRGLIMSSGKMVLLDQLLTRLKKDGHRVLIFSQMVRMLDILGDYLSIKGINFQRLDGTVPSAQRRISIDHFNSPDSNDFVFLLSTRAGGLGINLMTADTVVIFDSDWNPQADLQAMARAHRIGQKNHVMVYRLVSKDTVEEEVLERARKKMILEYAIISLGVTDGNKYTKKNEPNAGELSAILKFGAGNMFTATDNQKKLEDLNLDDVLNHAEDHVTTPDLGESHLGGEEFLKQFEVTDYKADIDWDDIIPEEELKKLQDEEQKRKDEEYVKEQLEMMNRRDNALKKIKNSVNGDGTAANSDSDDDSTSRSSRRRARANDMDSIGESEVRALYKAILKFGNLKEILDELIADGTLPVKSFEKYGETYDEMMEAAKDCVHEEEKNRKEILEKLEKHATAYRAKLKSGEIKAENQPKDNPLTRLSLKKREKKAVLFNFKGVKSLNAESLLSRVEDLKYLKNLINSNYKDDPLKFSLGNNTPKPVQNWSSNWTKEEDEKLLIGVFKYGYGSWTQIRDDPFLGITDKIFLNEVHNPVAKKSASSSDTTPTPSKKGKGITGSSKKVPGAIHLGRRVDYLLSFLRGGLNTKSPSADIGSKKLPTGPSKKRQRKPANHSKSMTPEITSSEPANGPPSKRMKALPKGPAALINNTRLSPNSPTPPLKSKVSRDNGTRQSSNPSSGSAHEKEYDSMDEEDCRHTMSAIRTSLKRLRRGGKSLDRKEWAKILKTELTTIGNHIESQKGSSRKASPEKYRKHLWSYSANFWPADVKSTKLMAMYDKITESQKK

The structures appear in SMILES notation. For part of these data: Results with a measured potency or affinity are listed apart.

Protein translocase subunit SecA (Escherichia coli (strain K12)), sequence (P10408 whole entry): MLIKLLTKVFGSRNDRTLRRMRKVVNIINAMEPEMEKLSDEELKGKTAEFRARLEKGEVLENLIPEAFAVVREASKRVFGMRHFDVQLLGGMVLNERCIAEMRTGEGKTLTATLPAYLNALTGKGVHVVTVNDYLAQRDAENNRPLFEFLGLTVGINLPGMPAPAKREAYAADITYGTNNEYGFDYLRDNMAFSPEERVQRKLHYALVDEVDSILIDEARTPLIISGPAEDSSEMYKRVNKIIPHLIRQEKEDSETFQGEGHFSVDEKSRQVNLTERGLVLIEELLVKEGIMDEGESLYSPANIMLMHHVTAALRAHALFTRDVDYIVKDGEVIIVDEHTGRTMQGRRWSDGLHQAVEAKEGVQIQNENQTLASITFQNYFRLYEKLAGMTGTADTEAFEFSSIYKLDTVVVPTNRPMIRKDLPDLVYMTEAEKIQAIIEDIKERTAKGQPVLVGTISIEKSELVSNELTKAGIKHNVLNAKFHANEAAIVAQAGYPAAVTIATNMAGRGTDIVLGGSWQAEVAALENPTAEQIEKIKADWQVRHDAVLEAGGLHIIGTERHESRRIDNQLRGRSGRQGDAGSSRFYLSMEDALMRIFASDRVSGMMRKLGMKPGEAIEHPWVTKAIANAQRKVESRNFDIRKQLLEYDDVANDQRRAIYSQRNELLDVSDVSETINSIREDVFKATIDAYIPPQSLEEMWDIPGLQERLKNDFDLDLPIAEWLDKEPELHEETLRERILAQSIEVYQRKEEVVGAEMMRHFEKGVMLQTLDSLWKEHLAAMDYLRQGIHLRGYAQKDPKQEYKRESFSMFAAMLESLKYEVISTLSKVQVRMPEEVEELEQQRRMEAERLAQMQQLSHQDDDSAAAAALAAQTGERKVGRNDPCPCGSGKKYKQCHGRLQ

Take `CCc1[nH]ncc1C(=O)N1CCCC(n2cccn2)C1` (stereo not given): the Percent Effect in [1] is -3.15%; in test [2], 13.3%; in test [3] it was 7.05%; with Trypanosoma cruzi, -2.21%; in test [4], 4.88%; in test [5], 7.38%. For the same molecule, the Percent Effect in the test filed under Homo sapiens was -9.13%; in test [6] it was 4.74%; in test [7] it was 15.4%; in test [8], -7.04%.

With `CC(C)c1noc(CCC(=O)NCC2CCOC2)n1` (stereo not given), the Percent Effect was -1.25% in test [1]; 0% in test [2]; -0.749% in test [3]; 0.602% in the test with Trypanosoma cruzi; -5.32% in test [4]; 10.8% in [5]. In addition, the Percent Effect was 2.04% in the test filed under Homo sapiens, 8.95% in test [6], 17.9% in test [7] and -9.05% in test [8].

As to `Cc1noc(C)c1C(=O)N1CC[C@H]2C[C@@H](c3nccs3)O[C@@H]2C1`, the Percent Effect in test [1] was -6%; in test [2], 6.49%; in test [3], 1.62%; in the test with Trypanosoma cruzi it was 5.55%; in test [4], -10.5%; in [5], 14.2%. Also, the Percent Effect in the test filed under Homo sapiens was -13.4%; in test [6], 7.89%; in test [7], 12.8%; in test [8], -3.15%.

On to `Cc1cc(N2CCC(CC(N)=O)CC2)nc(-c2ccncc2)n1`, for which the Percent Effect in test [1] was -7.29%; in test [2] it was 13%; in [3] it was 10.8%; in the test with Trypanosoma cruzi it was -1.87%; in [4] it was 3.07%; in [5], 11.1%. The Percent Effect in the test listed under Homo sapiens was -5.86%; in test [6], 7.84%; in [7], 21.2%; in test [8], -6.28%.

On to `COc1cc(CNC(=O)C2CC(=O)N(C(C)C)C2)ccn1` (stereo not given), for which the Percent Effect was -1.79% in test [1]; 10.3% in test [2]; -1.27% in [3]; -1.22% with Trypanosoma cruzi; 2.05% in test [4]; 12.7% in test [5]. Besides, the Percent Effect is 24.4% in the test listed under Homo sapiens, 3.35% in test [6], 10.8% in [7] and -3.72% in test [8].

For `COCCN1C(=O)CCC12CCN(C(=O)CC1CC1)CC2`, the Percent Effect in [1] was -0.652%; in test [2], -1.3%; in [3], 0.0799%; with Trypanosoma cruzi, -0.938%; in test [4], 2.28%; in test [5] it was 5.75%. Also, the Percent Effect in the test listed under Homo sapiens is 11.8%; in test [6], -0.966%; in [7] it was -15%; in test [8], 0.945%.

In the case of `CC1CCCCN1C(=O)CN1CCN(c2ccc3nncn3n2)CC1` (stereo not given), the Percent Effect was -3.43% in test [1]; 15.4% in test [2]; 1.72% in test [3]; 7.42% in the test with Trypanosoma cruzi; -0.82% in test [4]; 11.3% in test [5]. For the same molecule, the Percent Effect in the test filed under Homo sapiens is 6.75%; in test [6] it was 6.22%; in test [7], 13.2%; in test [8], -7.79%.

Consider `CC(=O)N(Cc1noc(C2CC2)n1)C1CCN(Cc2ccncc2)C1` (stereo not given), for which the Percent Effect was -3.41% in [1]; 5.13% in [2]; -20.1% in [3]; 11.6% in the test with Trypanosoma cruzi; -4.51% in test [4]; 4.86% in [5]. The Percent Effect in the test filed under Homo sapiens was 4.66%; in test [6], 1.44%; in test [7] it was 10.8%; in test [8], -5.11%.

Take `O=S(=O)(CCNC1CCc2ncnn2C1)c1ccccc1` (stereo not given): the Percent Effect in test [1] was -0.316%; in [2], 0%; in test [3] it was 9.36%; in the test with Trypanosoma cruzi it was 0.746%; in test [4], -1.43%; in test [5], 5.09%. Moreover, the Percent Effect worked out at 0.944% in the test listed under Homo sapiens, 1.96% in [6], 4.71% in test [7] and 5.51% in [8].

`CN1CCN(CC2CC2)C(=O)c2cnc(N3CC[C@@H](O)C3)nc21`: the Percent Effect was -3.96% in [1]; 0% in test [2]; -4.48% in test [3]; -3.21% in the test on Trypanosoma cruzi; -4.43% in test [4]; 3.99% in test [5]. In addition, the Percent Effect in the test filed under Homo sapiens was -1.63%; in [6] it was -2.63%; in test [7] it was -7.69%; in [8], -9.27%.

With `O=C(CCCOc1ccccc1Cl)N1CCCC(n2cncn2)C1` (stereo not given), the Percent Effect in test [1] is -2.02%; in test [2], 5.13%; in [3], -18.2%; in the test on Trypanosoma cruzi it was 6.1%; in test [4], -13.9%; in test [5], -5.03%. For the same molecule, the Percent Effect in the test listed under Homo sapiens was -5.2%; in [6], 1.44%; in test [7], 6.02%; in test [8], 0.499%.

Turning to `CN(C)CC(=O)N1CCC2(CCN(Cc3ccccn3)C2=O)C1` (stereo not given), the Percent Effect in test [1] is -3.33%; in [2] it was -1.3%; in test [3] it was -3.23%; in the test on Trypanosoma cruzi, -2.63%; in [4] it was -4.45%; in [5] it was 12.6%. Besides, the Percent Effect in the test listed under Homo sapiens is -1.64%; in test [6], 1.58%; in test [7], 7.69%; in test [8] it was -2.1%.
